Screens: PubChem BioAssay, several laboratories
ssDAF-12 act: S. stercoralis DAF-12 activation, primary screen; activation, % at 6.8 µM; hit rate 1% among 370,000; HEK293 ssDAF-12/GRIP1 lit1-tk-luc reporter, luminescence; % of 3 µM dafachronic acid response; AID 652126;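 active means activation above the mean over all tested compounds plus 3 SD, cut at about 0.9% in these data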;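 further: 0% = DMSO-only wells and 100% = 3 µM delta7-dafachronic acid wells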
hgDAF-12 ag: agonists of H. glycines DAF-12 nuclear receptor; HEK293 GAL4-hgDAF12 UAS-luciferase reporter, agonist luminescence; normalized to butyrate control; activation, % at 6.8 µM; hit rate 1.8% among 370,000; AID 687014;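 active means activation above a cutoff set at the mean of all screened compounds plus 3 SD, cut at about 10% in these data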;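 further: 0% = DMSO wells and 100% = sodium butyrate wells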
NR1D1 modulator: modulators of human Rev-erb alpha DNA binding; P20393; Rev-erbα–FITC-DNA binding, fluorescence polarization, 90 min; activity, % at 10 µM; AID 1259318; hit rate 0.79% among 370,000;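 active means activity above about 14%, limit read from the data; passing the limit was not always enough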;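 further: 0% = DMSO wells with 35 nM protein and 100% = DMSO wells with 750 nM protein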
DAX1 inh-1: inhibitors of DAX1 repression of SF-1 activated StAR promoter | HEK293T StAR-luciferase reporter, SF-1/DAX-1 repression relief | inhibition, % at 6.8 µM | hit rate 1.1% among 370,000 | AID 652010;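 active means inhibition above the mean over all tested compounds plus 3 SD, cut at about 3.6% in these data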;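 further: 0% = DAX-1 cells with DMSO and 100% = cells lacking DAX-1 with DMSO; higher inhibition means more luminescence from relief of DAX-1 repression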
hcDAF12 agonist: activators of H. contortus DAF-12 nuclear receptor; activation, % at 6.8 µM; AID 652067; HEK293 hcDAF-12 lit1-tk-luc reporter, luminescence; 0% DMSO, 100% Δ7-dafachronic acid; hit rate 1.4% among 370,000;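 active means activation above the mean of all tested compounds plus 3 SD, cut at about 5.5% in these data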;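 further: 100% = response to 3 µM Δ7-dafachronic acid high control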
DAX1 inh-2: NR0B1 (DAX1) inhibition | P51843 | HEK293 Gal4-DAX1 luciferase reporter, luminescence | inhibition, % at 6.75 µM | hit rate 0.99% among 340,000 | AID 504766;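 active means inhibition above the mean over all tested compounds plus 3 SD, cut at about 4.2% in these data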;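 further: 0% = DAX1-transfected cells with DMSO and 100% = empty-vector control cells with DMSO; inhibition shows as a rise in luminescence from relieved DAX1 repression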
Target sequence (P51843 207-470 limits assumed): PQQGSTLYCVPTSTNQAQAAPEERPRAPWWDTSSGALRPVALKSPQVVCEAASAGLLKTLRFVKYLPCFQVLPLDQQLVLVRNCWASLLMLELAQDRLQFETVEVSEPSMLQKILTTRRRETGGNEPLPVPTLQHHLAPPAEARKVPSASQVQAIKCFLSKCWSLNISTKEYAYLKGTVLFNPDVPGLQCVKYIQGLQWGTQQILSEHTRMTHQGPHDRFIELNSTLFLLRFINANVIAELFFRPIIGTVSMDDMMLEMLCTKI
Rev-erbA confirm: confirmation of modulators of human Rev-erb alpha DNA binding | shares compounds with NR1D1 modulator | Rev-erb alpha FITC-DNA binding, fluorescence polarization, 90 min | activation, % at 25 µM | hit rate 61% among 3,000;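 active means activation at or above a set limit, or at least 3 SD above the negative control mean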;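 further: 0% = 35 nM protein with DMSO and 100% = 750 nM protein high control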
RORg counter: RORgamma DNA-binding activity, dose-response counter-screen; shares compounds with NR1D1 modulator; purified RORgamma protein-FITC-DNA binding, fluorescence polarization; IC50, µM; hit rate 8% among 910; AID 1259320;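 active means Compounds whose fitted half-maximal concentration for disrupting protein-DNA binding is below 10 micromolar; the record names Rev-erb in its text, so the target is in doubt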
Starred values were filed as active, the others as inactive; i = inactive; x = not tested or not shown. This is a sample that favours compounds with a hit; in the whole collection about 4.8% have one here.

SMILES	ssDAF-12 act	hgDAF-12 ag	NR1D1 modulator	DAX1 inh-1	hcDAF12 agonist	DAX1 inh-2	Rev-erbA confirm	others
CCc1nonc1NC(=O)c1oc2cc(Br)ccc2c1C	-1	1	17*	0	-1	1	9
Cc1nnc(NC(=O)c2oc3c(ccc4ccccc43)c2C)s1	0	4	39*	0	5	0	29*
O=C(CN1C(=O)c2cccc3cccc1c23)N1CCN(c2cccc(Cl)c2)CC1	-1	0	49*	0	0	0	27*
Cc1cc(Br)c2nc(-c3ccc(F)cc3)c(Cc3cccc(Cl)c3)n2c1	1.3*	2	29*	0	3	x	13*
COc1ccccc1-c1nnc(Nc2nc3c(OC)cccc3s2)o1	-1	-7	47*	-3	-2	-3	78*
O=C1Nc2cc(C(=O)NCCCN3CCCC3)ccc2S/C1=C/c1ccccc1F	-2	0	-9	3	-2	0	x
COc1ccc(OC)c(/C=N/N=C(\N)c2nonc2N)c1	0	9	-1	0	4	3	x
Nn1c(SCC(=O)Nc2ccc(OCc3ccccc3)cc2)nnc1-c1cc(-c2ccccc2)n[nH]1	-1	0	-6	-2	0	x	x
CCCNC(=O)C(Cc1ccc(OC)cc1)NC(=O)c1ccc(Cl)cc1 (stereo not drawn)	-1	-1	-2	1	-1	1	x
CN(C)CCNc1ccc2ncn3c4ccc(O)cc4c(=O)c1c23	-1	-7	20*	-6	-1	-2	24*
N#Cc1ccc(-c2nc3ccc(Br)cn3c2Cc2ccccc2)cc1	-1	3	22*	1	-2	2	14*
CCCN(CCC)S(=O)(=O)c1ccc(C(=O)Nc2nc(-c3ccccc3)c(C(=O)OCC)s2)cc1	-1	-1	33*	1	2	2	12
CC(C)OC(=O)CSc1nc(N)c(C#N)cc1C#N	-2	4	9	1	2	1	x
COc1ccc2nc(C(F)(F)C(F)(F)F)c(C#N)c(N)c2c1	-1	2	46*	0	1	1	28*
Cc1cc(NC(=O)c2cnn3cccnc23)no1	-1	9	6	1	3	0	x
FC(F)(F)c1cc(-c2ccco2)nc(-n2nnc3ccccc32)n1	-1	3	21*	0	-1	0	1
CCCCN1C[C@@H](COCc2ccccc2)Oc2cccc(F)c2S1(=O)=O	-1	5	17*	-2	-3	x	0
NS(=O)(=O)c1ccc(CNC(=O)c2cc(-c3cccnc3)nc3ccc(Br)cc23)cc1	-2	-3	43*	-3	0	-1	31*	RORg counter=1.3*
COc1ccc(OC)c(CN2C(=O)CSCC2(C)c2nnnn2C2CCCC2)c1 (stereo not drawn)	-1	0	5	-1	0	x	x
COC(=O)[C@]12C[C@H](CC(=O)NCCc3ccccc3OC)C(=O)N(Cc3ccc(Cl)cc3Cl)C1=C[C@H](COCc1ccccc1)O[C@@H]2C	-2	0	7	-3	-4	x	x
COc1ccc(C(=O)OCC(=O)c2ccc3c(c2)NC(=O)CO3)cc1OC	0	1	-12	0	0	0	x
Cc1ccc(NC(=O)CSc2nsc(SCC(=O)Nc3ccc(C)cc3C)c2C#N)c(C)c1	-2	0	-6	-1	-1	1	x
COc1cccc(CNC(=O)CCCn2c(=S)[nH]c3cc4c(cc3c2=O)OCO4)c1	-1	-3	86*	0	-1	0	57*	RORg counter=>40
COC(=O)c1ccc(-c2nc3cc(N)ccc3o2)cc1	-2	-5	-1	-1	-3	-3	x
CCOC(=O)C1=C(C(=O)OCC)C2N(Cc3ccc(Br)cc3)c3ccccc3[C@@]23C[C@@H](C(=O)OC)N(S(=O)(=O)c2cccs2)C3=N1 (stereo partly drawn)	-1	0	-3	-1	-2	x	x
SMILES	ssDAF-12 act	hgDAF-12 ag	NR1D1 modulator	DAX1 inh-1	hcDAF12 agonist	DAX1 inh-2	Rev-erbA confirm	others
Cc1cccc(C(=O)Nc2nc3ncccn3c2-c2ccc(F)c(F)c2)c1	-1	-3	-3	-1	-4	x	x
O=C(Nc1ccc2nsnc2c1)C1CC1	-1	2	-1	-1	-1	-1	x
COC(=O)c1cccc(Cn2ccc3ccc(-c4ccc5ccn(Cc6cccc(C(=O)OC)c6)c5c4)cc32)c1	-1	-4	51*	0	-3	x	1
CC(=O)Nc1ccc(Nc2nc(-c3cc4ccccc4oc3=O)cs2)cc1	-2	-6	2	-2	-4	-3	x
COc1ccc(C(=O)Nc2ccc(NC(=O)c3cccc(OC)c3)cn2)cc1	-2	-2	18*	-1	-4	-1	14
COc1ccc(Cl)cc1CC1(C)C(=O)Nc2ccc(-c3ccccc3OC)cc21 (stereo not drawn)	-2	-1	50*	0	-2	x	55*	RORg counter=>40
O=C(COc1ccc2c(-c3ccccc3)cc(=O)oc2c1)Nc1ccc(CCO)cc1	-2	-4	53*	-5	0	-1	25*
O=C(Nc1ccccc1)c1ccc(Br)o1	-1	3	1	0	-1	1	x
O=C(O)CN(CCN(CC(=O)O)CC(=O)O)CC(=O)O	x	x	50*	x	x	x	3
CCCC1(c2ccccc2)NC(=O)N(CC(=O)Nc2sc(-c3ccccc3)cc2C(=O)OCC)C1=O (stereo not drawn)	-1	0	56*	0	0	-1	50*	RORg counter=>40
CCCCn1c(N)c(N(C)C(=O)CCCn2c(=O)oc3ccccc32)c(=O)[nH]c1=O	0	4	-4	0	0	-1	x
Cn1cc(/C=C/c2cc[n+](C)cc2)c2cc(Cl)ccc21	-2	-9	165*	-1	-2	-2	140*	RORg counter=>40
Cc1ccc(-c2nn(C)c(=O)c3ccccc23)cc1S(=O)(=O)N1CCCC1	-1	-1	26*	-1	-3	-1	36*	RORg counter=>40
CN1CCN(c2ccc3c(c2)Oc2ccccc2CN(Cc2cn(Cc4cccc(C(F)(F)F)c4)nn2)S3(=O)=O)CC1	-1	-2	9	-1	-3	x	x
O=C(NCC1CCCO1)c1cn(Cc2ccccc2)nc1-c1ccccc1 (stereo not drawn)	-1	1	27*	1	0	0	-5
COC(=O)CSc1nc2cc3c(cc2cc1C#N)OCO3	0	12*	58*	3.7*	3	4.7*	23*
COc1cc(NC(=O)c2ccc(-c3cn[nH]c3)c3ccoc23)cc(OC)c1OC	-2	-5	-3	-2	-3	x	x
